The record followed here is publication PMC12136788.

The chains are these.
B1: chr2:232320318:232320319:-_ENSG00000115053_ENST00000322723|hu_hu|hu_hu_hu_mus_True|28_78 (ssRNA)
RNA: GGGAGUUCUACAGUCCGACGAUCACUAUUAAAGUCUACAAAACCAAACCCUUUGGAGGACCCAGUUUCCCGAUCAGUGACUAUUCUUGCACGAACAGAGCCCUCAAAUGACUCCUUUAAGGUCUCUUCAGUGGUAUCCUCAGACAACAGAGGAUUGAGCAUCA
B2: chr13:100518589:100518590:+_ENSG00000125246_ENST00000339105|hu_hu|FALSE|FALSE (ssRNA)
RNA: GGGAGUUCUACAGUCCGACGAUCUUCUCGUGACUGUCUAAGCAGCCCAGCUCCAUCUCGAAAGUCAAUGUACACCAGAUCUAUGGCUUGGAGACCAAAGGCUUUCGCUAUGACAACAAUCUUUUGCCGGGCGUAGAGAAUAUCCAACAGAGGAUUGAGCAUCA
B3: chr17:60770872:60770873:+_ENSG00000011028_ENST00000303375|hu_hu|hu_hu_hu_mus_True|58_58 (ssRNA)
RNA: GGGAGUUCUACAGUCCGACGAUCUCUUUAAAAAAAAAAAAAAAAAGACAAACAAUAAUAGCACAUUUCGAGAAUCAUCAACUACAGUAGAGGGUCCGCUUUGAGUUUUUGUUCACAUCGUCCUGCACUGGGACACGGGGACUGCAACAGAGGAUUGAGCAUCA
B4: chr17:60770872:60770873:+_ENSG00000011028_ENST00000303375|hu_hu|hu_hu_hu_mus_True|58_88 (ssRNA)
RNA: B3 RNA with A47U, C48U, A49U, C52A, U55C
B5: chr17:60770872:60770873:+_ENSG00000011028_ENST00000303375|hu_hu|hu_hu_hu_mus_True|1_58 (ssRNA)
RNA: B3 RNA with G137A, G138C, G139C, C141G, U142G, G143A
B6: chr22:38882006:38882007:-_ENSG00000100201_ENST00000396821|hu_hu|FALSE|FALSE (ssRNA)
RNA: GGGAGUUCUACAGUCCGACGAUCAGGAGGAGGAGGGGGAGGAGGAGGAGGGUAUUGGUAGGCAGUCUGCCCCAUGUAACCUAUCAUAUUGGUAGCUCCCGGAGGCUGUGCAAACUGUUGUGACAUCAGUGGCUGUGGCUGCUGCAACAGAGGAUUGAGCAUCA
B7: chr10:28872372:28872373:+_ENSG00000095787_ENST00000354911|hu_mus|FALSE|FALSE (ssRNA)
RNA: GGGAGUUCUACAGUCCGACGAUCUGCAUCUGAAGUUUUGCUUGGAUUAUUGCUUGGAUUAGAAGAAUGUGAAUUUGAACUAUGAAGUGCACUGUGGUUGUGUGAGUUUUCUUGUGGAGAGUAACUGGUCCCACCGUCCCUUUCCAACAGAGGAUUGAGCAUCA
B8: chr19:8913615:8913616:-_ENSMUSG00000071658_ENSMUST00000096259|mus_hu|mus_mus_mus_hu_False|18_108 (ssRNA)
RNA: GGGAGUUCUACAGUCCGACGAUCAGGGGGGCACCAACUUCUGCCUGAAAUGGGUGCCCCACCCAGUAGGGAGUUGCAGCUGAAAGUAUCUGAUGCAGAAGCAGUGACUAUACGAAAGGUCACUAGAGGGGAGGGCCAGGCCAGCAACAGAGGAUUGAGCAUCA
B9: 49433355_49433581_8031_CDS_ENSG00000167548_ENST00000301067|human|control|control (ssRNA)
RNA: GGGAGUUCUACAGUCCGACGAUCGCGCUGGAUCUGCUGCCGAAUCAGCAGCUCUCGUAGUCGCUGGCGCUGCCGUUGCUUCUCCAGCUCUGUUUGGCUAAGGCCGGACAUGCCUGGGUCCUGGGUACCUGGGAGUUCAGCUGUCAACAGAGGAUUGAGCAUCA
B10: chr15:11317090:11317091:-_ENSMUSG00000022241_ENSMUST00000022849|mus_mus|FALSE|FALSE (ssRNA)
RNA: GGGAGUUCUACAGUCCGACGAUCUUCUGUGAGGAUGGCAAUCAUUCUUUCCACCGACCCCAGGAUGGCUCUGUGAACAAUCACUGGCCUUUUCUUAUCAUCGCCAUCGUGGCUGACGUAAGUAAGGUUAAACCUGAUGGGCAACAACAGAGGAUUGAGCAUCA
B11: chr4:87735950:87735951:+_ENSG00000163629_ENST00000511467|hu_hu|motif|central (ssRNA)
RNA: GGGAGUUCUACAGUCCGACGAUCCUCACCAUGUCCUUGUAACAAUGUCUGCUAUCAUCAAAUGCUGCCUUUAAUCAUCCCGGAGAUCUGCAUUGUUUGGUUAGUGUUAAAAUUUUGUAAAUAAUUAUCAUAGGUUAAAGUAGCCAACAGAGGAUUGAGCAUCA
B12: 133533018_133533138_1595_3pUTR_ENSG00000113575_ENST00000481195|human|control|control (ssRNA)
RNA: GGGAGUUCUACAGUCCGACGAUCUAGAAGGGAGGCCUUGGUAAUUAUUUUUAAAAAUGUUCAUUAAGCUCCAAUGAUUGUUUGCUGCUAUCCUUAUCUACAGUCAUGCUGAGUAAAGCUAUAGCUAAAUGGAAGUUAAAUUGUCAACAGAGGAUUGAGCAUCA
B13: chr20:57609950:57609951:-_ENSG00000101166_ENST00000355937|hu_mus|FALSE|FALSE (ssRNA)
RNA: GGGAGUUCUACAGUCCGACGAUCGAUCUUUUGUUUAGAUCAAAAGUCACAGCCUUACCCCACCUCAUUAAAAAAAAAGAUCUACCUAAAAUAAUUGUGUCUUUUAAAUAACAAAUAAUAUGAUGCCAGCUUGAGAGUCCUGGACAACAGAGGAUUGAGCAUCA
B14: chr7:66561770:66561771:+_ENSMUSG00000025326_ENSMUST00000107537|mus_mus|motif|central (ssRNA)
RNA: GGGAGUUCUACAGUCCGACGAUCUUAGCAUUACAGUAAAUAAGAGCUCUGUCUCAACUACUACAAGAAAGAAAAUAAUCCGGAGACAUCCUUUUCCCCUUCCAAUGAUUUGAAAGCUACCAUUAUCCCCUGCCAAUUAAAAUCCAACAGAGGAUUGAGCAUCA
B15: chr4:87735950:87735951:+_ENSG00000163629_ENST00000511467|hu_hu|FALSE|FALSE (ssRNA)
RNA: B11 RNA with G81U, G82A
B16: chr19:60011576:60011577:-_ENSMUSG00000040022_ENSMUST00000171986|mus_hu|FALSE|FALSE (ssRNA)
RNA: GGGAGUUCUACAGUCCGACGAUCUUUUGCUGUAAAUGGAUUGGUUGACUCAUAAUCAAAAUAGUCCUGGCGAUUUUCACUAAAUGCAUUAGGUGAUUUCAAGUCACAAGGGCUAUCAGAUCCCCCAUUGUUAAGUUUAUCAGACAACAGAGGAUUGAGCAUCA
B17: chr7:106631192:106631193:-_ENSMUSG00000030744_ENSMUST00000032998|mus_mus|motif|central (ssRNA)
RNA: GGGAGUUCUACAGUCCGACGAUCCUUCAGCCAGCUCCCGAGUGAGAAAUUCAUUCAGCUCAGCUUUGAAGAUGCCAUCAGCGGCAAACUUCCUCUUCUUGGAAAUCUGCACCGCCAUCUUGCAGCCGCGCGCCGCUGAAAGGACAACAGAGGAUUGAGCAUCA
B18: chr7:72463354:72463355:-_ENSMUSG00000030516_ENSMUST00000102592|mus_hu|FALSE|FALSE (ssRNA)
RNA: GGGAGUUCUACAGUCCGACGAUCUAACUUCCUGGCACUUUUCCGAGAUUCUGGACAUAACCUCAUUCUCAUUGUUUUUACUCCUUGCUUAGAAUCAGGGUUAAGAAAUACAACAAUUGGAUACCACUGGGCAUAGUUAAGACGCAACAGAGGAUUGAGCAUCA
B19: chr17:56552419:56552420:-_ENSMUSG00000013236_ENSMUST00000086828|mus_mus|mus_mus_mus_hu_False|8_68 (ssRNA)
RNA: GGGAGUUCUACAGUCCGACGAUCAAAAAAUACACUAUUUAAAAAAAAUGAAAUGUCACGGGAUACAAAAAAAUAUAGAGUUUUAAAAGAAAGCUGGAUUCUGGUCCCAGCCCAGUGUCCCCAGGCUGAGUGCGGAAGAGGAGCCAACAGAGGAUUGAGCAUCA
B20: chr17:56552419:56552420:-_ENSMUSG00000013236_ENSMUST00000086828|mus_mus|mus_mus_mus_hu_False|68_98 (ssRNA)
RNA: B19 RNA with U38A, U39A, A128C, G129A, U130G, G131A, C132G, G133C, A135G, A136G
B21: chr17:56552419:56552420:-_ENSMUSG00000013236_ENSMUST00000086828|mus_mus|mus_mus_mus_hu_False|38_68 (ssRNA)
RNA: GGGAGUUCUACAGUCCGACGAUCAAAAAAUACACUAUUUAAAAAAAAUGAAAUGUCACGGGAUACAAAAAAAUAUAGAGUUUUAAAAGAAAGCUGGAAAAAAAAUGCAGCCCAGUGUCCCCAGGCUGCAGAGCGGGGAGGAGCCAACAGAGGAUUGAGCAUCA
B22: 22200820_22267049_921_CDS_ENSMUSG00000039197_ENSMUST00000045376|mouse|control|control (ssRNA)
RNA: GGGAGUUCUACAGUCCGACGAUCUUGAGACAGAAAGCCUCCAACAAAUGCAUCUCCAGCUCCAUUGGUGUCAAUGAUCUCUUCCUGGUUUUGAUCCAAGACAGGAAAAGCAGUGACAUCAUUCUCUGCAGCCACUAUGGUGUCCAACAGAGGAUUGAGCAUCA
B23: chr17:56552419:56552420:-_ENSMUSG00000013236_ENSMUST00000086828|mus_mus|mus_mus_mus_hu_False|68_78 (ssRNA)
RNA: GGGAGUUCUACAGUCCGACGAUCAAAAAAUACACUAUUUAAAAAAAAUGAAAUGUCAGAAAAAGAAAAAAAAUAUAGAGUUUUAAAAGAAAGCUGGAUUCUGGUCCCAGCCCAGUGUCCCCAGGCUGCAGAGCGGGGAGGAGCCAACAGAGGAUUGAGCAUCA

Changes are numbered by the printed parent chain. Whole data set: some 24,000 sequences, median “enrichment r” near 0.99, cut for the highest 2% near 3.7. What follows is part of a selection rich in the highest values, with near analogues and random picks from the rest.

This experiment addresses T1, UNK ZnF1-3 (human, UniProt Q9C0B0 31-174).
T1 sequence: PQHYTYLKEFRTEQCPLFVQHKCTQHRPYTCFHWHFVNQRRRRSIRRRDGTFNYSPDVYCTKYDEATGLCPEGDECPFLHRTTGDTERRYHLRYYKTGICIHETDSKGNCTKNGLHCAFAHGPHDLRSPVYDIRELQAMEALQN
Nature of the experiment: nsRBNS (natural sequence RNA bind-n-seq); RBNS binding buffer (assumed for nsRBNS): 25 mM Tris pH 7.5, 150 mM KCl, 3 mM MgCl2, 0.01% Triton X-100, 500 ug/ml BSA, 20 U/ml SUPERase-In, 4 C; UNK is unkempt and MSI1 is Musashi-1; names of the RNAs are library labels; protein concentration not given here; high values mean tight binding.
In turn, B1 gave a binding signal of 0.596 enrichment R.
The result for B2 reads 0.61 enrichment R.
The molecule B3 displayed a binding signal of 4.08 enrichment R.
B4 returned a binding signal of 4.59 enrichment R.
As for B5, the binding signal came out at 3.08 enrichment R.
As for B6, the figure is 1.56 enrichment R; as for B7, 1.04 enrichment R; as for B8, 0.986 enrichment R.
The result for B9 reads 0.484 enrichment R; that for B10, 1.43 enrichment R; that for B11, 5.3 enrichment R.
Turning to B12, the binding signal was 1.37 enrichment R.
With B13, the binding signal came to 2.8 enrichment R.
As for B14, the figure is 1.63 enrichment R; as for B15, 3.93 enrichment R; as for B16, 0.505 enrichment R.
Turning to B17, the binding signal turned out to be 0.767 enrichment R.
The result for B18 reads 1.13 enrichment R.
As for B19, the figure is 6.22 enrichment R; as for B20, 9.31 enrichment R; as for B21, 10.8 enrichment R.
Molecule B22 came in with a binding signal of 0.736 enrichment R.
As for B23, the figure is 10.9 enrichment R.
